Results taken from PubChem BioAssay AID1571 (National Center for Advancing Translational Sciences (NCATS), 2009).
Results filed as inconclusive are left out. A call without a number means that no potency is given here. Unmarked numbers belong to inactive results. Active and inactive are the calls of the source. The call rests on the fitted dose curve; in most records, active means well fitted curve in the direction sought with a large enough effect; inconclusive means small, poorly fitted or top-dose-only effect, or effect the other way; inactive means flat fitted curve, though single readings scatter.

Test: Total Fluorescence Confirmation Counterscreen for Inhibitors of the Interaction of Thyroid Hormone Receptor and Steroid Receptor Coregulator 2, Fluorescein Fluoroprobe
Details: TRbeta/SRC2-fluorescein mix, total fluorescence interference; series mostly up to 92.2 µM
In short: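 Human TRbeta ligand-binding domain (0.6 uM) with 20 nM fluorescein-labelled SRC2 peptide, 1 uM T3, 5% DMSO, Tris pH not given; 5 hr ambient incubation. Total fluorescence (S + 2P, parallel plus perpendicular channels) flags fluorescent or light-absorbing compounds; % activity per concentration.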

Q: For `Cn1c(NNC(=O)c2c(F)cccc2F)cc(=O)n(C)c1=O`, which Potency is on record?
A: Its Potency is “inactive”.

Q: With `Nc1cccnc1Sc1cc(Cl)c(Cl)cc1Cl` as the compound, how does the Potency read?
A: The Potency was “inactive”.

Q: For `O=C(NNc1cc(N2CCOCC2)nc(N2CCOCC2)n1)c1ccc(Cl)c(Cl)c1`, which Potency is on record?
A: The Potency was “inactive”.

Q: Which total fluorescence change, positive = fluorescent does the source give for `CCN(CC)S(=O)(=O)c1cccc(N=NC2=C(O)CCCC2=O)c1` here?
A: Its total fluorescence change, positive = fluorescent is 7.56% [at 0.0112 µM].

Q: With `CC(=O)c1cccc(NC(=O)COC(=O)c2ccc(S(C)(=O)=O)c([N+](=O)[O-])c2)c1` as the compound, how does the total fluorescence change, positive = fluorescent read?
A: The total fluorescence change, positive = fluorescent was 9.6% [at 11.6 µM].

Q: Which Potency does the source give for `CC(=O)NC1N=C(C)N(c2ccccc2)C1=O` (stereo unspecified) here?
A: The Potency was “inactive”.

Q: Which total fluorescence change, positive = fluorescent does the source give for `CN(CCO)c1nc(N)c2c(N)nc3c(c2c1C#N)CC(=O)N3C1CCCC1` here?
A: The total fluorescence change, positive = fluorescent was 13.6% [at 11.6 µM].

Q: With `COc1ccc(-c2nc(CS(=O)CC(=O)NCc3ccccn3)c(C)o2)cc1` (stereo unspecified) as the compound, how does the Potency read?
A: Its Potency is 39.8 µM [fluorescent] (active).

Q: Which Potency does the source give for `CN1N=C(C(C)(C)C)CC1=O` here?
A: Its Potency is “inactive”.

Q: For `Cc1ccc2c(CC(=O)Nc3c(C(=O)c4ccc(F)cc4)oc4ccccc34)coc2c1C`, which Potency is on record?
A: The Potency was “inactive”.

Q: Which Potency does the source give for `Cc1cc(C)cc(OCC(=O)NCCc2nc3ccccc3[nH]2)c1` here?
A: The Potency was “inactive”.

Q: For `COc1cc(C(c2c(C)[nH][nH]c2=O)c2c(C)[nH][nH]c2=O)ccc1OC(=O)c1cccc(C)c1`, which Potency is on record?
A: Its Potency is “inactive”.

Q: Which total fluorescence change, positive = fluorescent does the source give for `O=C(O)/C=C/C(=O)Nc1ccc(OC(F)(F)F)cc1Br` here?
A: The total fluorescence change, positive = fluorescent was 17.7% [at 0.0112 µM].

Q: For `O=C1CCCC(O)=C1N=Nc1cccc(S(=O)(=O)N2CCOCC2)c1`, which Potency is on record?
A: The Potency was “inactive”.

Q: Which total fluorescence change, positive = fluorescent does the source give for `COC(=O)c1ccccc1-c1ccc(C(c2c(C)[nH][nH]c2=O)c2c(C)[nH][nH]c2=O)o1` here?
A: The total fluorescence change, positive = fluorescent was 15.2% [at 5.76 µM].

Q: With `CN1CCc2ccc3c4c2[C@]1(C)Cc1cccc(c1-4)OCO3` as the compound, how does the Potency read?
A: Its Potency is 100 µM [fluorescent] (active).

Q: With `Cc1cc2ccccc2n1CCNC(=O)C(C)Oc1ccccc1` (stereo unspecified) as the compound, how does the Potency read?
A: The Potency was “inactive”.

Q: For `Cn1c(=O)[nH]c2nnc(-c3ccc(Cl)c(Cl)c3)nc2c1=O`, which Potency is on record?
A: The Potency was “inactive”.

Q: Which Potency does the source give for `Cc1nc2ccccc2n2c(O)c(CC(=O)O)cc12` here?
A: The Potency was 12.6 µM [fluorescent] (active).

Q: For `O=C(Nc1nc2ccc(Cl)cc2s1)c1ccc(N2CCCCC2)c([N+](=O)[O-])c1`, which Potency is on record?
A: The Potency was “inactive”.

Q: Which Potency does the source give for `CN(C(=S)Nc1cccnc1)c1ccc(O)cc1` here?
A: The Potency was “inactive”.
